Source: PubChem BioAssay

assay: Her2 expression decrease, cell viability multiplex – SKBR3 breast tumor cells, AlphaScreen, ATP viability, primary screen (AID 461); details: SKBR3 Her2 protein level, 18-24 h, measured here: SKBR3 viability, ATP luminescence, at 10 µM;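 further: percent of carrier control wells set as 100% viability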

| Compound | viability |
| --- | --- |
| COCCNC(=O)c1cc(-c2cccs2)on1 | 97% |
| CC(C)c1nnc(NC(=O)C2CCCCC2)s1 | 98.5% |
| Cc1nc2ccc(S(=O)(=O)NC(C(=O)Nc3nccs3)C(C)C)cc2s1 (stereo not given) | 87% |
| O=C(Cn1c(=O)[nH]c2ccsc2c1=O)NC1CCCCCC1 | 110% |
| CCCCN(C)Cc1c(O)ccc2c(-c3ccccc3)cc(=O)oc12 | 89% |
| O=C(CN1CCN(Cc2ccccc2F)C1=O)NCc1cccnc1 | 94.5% |
| O=c1c2ccccc2nc2n1CCN2 | 84% |
| O=C(CSc1nnc(Cn2c(=O)sc3ccccc32)n1-c1ccccc1)Nc1nccs1 | 97% |
| Cc1ccc(-n2nc(C)c3cc(C(=O)O)sc32)cc1 | 97% |
| CCOC(=O)c1oc2c(CN3CCN(C)CC3)c(O)ccc2c(=O)c1-c1ccccc1OC | 94% |
| CCCCn1c(NCc2ccccc2O)nc2ccccc21 | 98% |
| Cc1cc2ncc(-c3ccc(Cl)cc3)c(N)n2n1 | 83% |
| CC1(C(=O)NC2CCCCC2)CCC(=O)N1Cc1cccs1 (stereo not given) | 83% |
| CCc1cc(=O)n2[nH]c(C)c(-c3ccccc3OC)c2n1 | 80.5% |
| Cc1nnc(SCCn2c(N3CCC(Cc4ccccc4)CC3)nc3c2c(=O)[nH]c(=O)n3C)s1 | 82.5% |
| O=C(C1CCCN(S(=O)(=O)c2cccnc2)C1)N1CCn2c1nc1ccccc12 (stereo not given) | 90.5% |
| CCOC(=O)c1ccc(NC(=O)Cn2cc3c(n2)CCC(C)C3)cc1 (stereo not given) | 91.5% |
| Cc1cc(C)cc(N(CC(=O)Nc2cccc(C)n2)S(=O)(=O)c2c(C)noc2C)c1 | 88.5% |
| COc1ccc(-c2nnc(SCC(=O)N3CCOCC3)o2)cc1OC | 91% |
| Cc1c(C(=O)OCc2ccccc2)[nH]c2c1C(=O)CC(c1ccco1)C2 (stereo not given) | 86.5% |

| Compound | viability |
| --- | --- |
| CCCn1cc(SCC(N)=O)c2ccccc21 | 86.5% |
| CC1CCCCN1CCNC(=O)C1CCN(S(=O)(=O)c2cccc3cccnc23)CC1 (stereo not given) | 97% |
| Cc1onc(-c2ccccc2Cl)c1C(=O)N1CCc2ccccc21 | 87.5% |
| O=C(c1ccc(CNc2c(N3CCCC3)c(=O)c2=O)cc1)N1CCc2ccccc2C1 | 90.5% |
| Cc1cccc(-n2ncc3c(NCc4cccnc4)ncnc32)c1 | 95.5% |
| COc1cccc2cc(C(=O)OC3CCN(C)CC3)c(=O)oc12 | 96% |
| CCOc1ccccc1NC(=O)CC1Nc2cc(C)c(C)cc2NC1=O (stereo not given) | 80.5% |
| COC(=O)C(C)Sc1nnc2n(-c3cccc(C)c3)c(=O)c3c4c(sc3n12)CCCC4 (stereo not given) | 87.5% |
| Cc1c(NC(=O)C2CCCCN2S(=O)(=O)c2ccc(Cl)cc2)c(=O)n(-c2ccccc2)n1C (stereo not given) | 112% |
| CCC(=O)c1cc(F)c(N2CCN(C(=O)c3ccco3)CC2)cc1C | 82% |
| Cc1cccc(C2CC(c3ccccc3)Nc3nc(N)nn32)c1 (stereo not given) | 92% |
| Cc1ccc(C)c(NC(=O)CSc2nnc(-c3ccccc3)o2)c1 | 89.5% |
| CCCCN(CC)CCNC(=O)c1cc2c(C)nc3ccccc3c2o1 | 91% |
| O=C(Nc1ccccc1)C1=C(O)CC(c2ccoc2)CC1=Nc1ccccc1 (stereo not given) | 93% |
| COc1ccc(OCc2nc(C#N)c(N3CCN(c4ccc(OC)cc4)CC3)o2)cc1 | 94% |
| CCOc1cccc(OCCCCn2ccnc2)c1 | 87% |
| COc1ccc(OC)c(C2CC(=O)NC(SC)=C2C#N)c1 (stereo not given) | 102% |
| Cc1cc(NC(=O)c2cccc(S(=O)(=O)N3CC(c4ccccc4)CC3=O)c2)no1 (stereo not given) | 92% |
| O=C(Cn1nc(Cc2ccncc2)c2ccccc2c1=O)N1CCN(C(=O)c2ccco2)CC1 | 98.5% |
| COC(=O)c1sc(NC(=O)COc2ccccc2OC)nc1C | 99.5% |
